In PubChem BioAssay (NCATS):
Results filed as inconclusive are left out. Where a call stands in place of a potency, no number is given. The source made the active and inactive calls. The call rests on the fitted dose curve; in most records, active means well fitted cell-killing curve with a large enough effect; inconclusive means small, poorly fitted or top-dose-only effect, or effect the other way; inactive means flat fitted curve, though single readings scatter.

test system: JEG-3; assay: Primary qHTS to identify gynecologic anti-cancer compounds using libraries of approved drugs and bioactive compounds (AID 1345084); conditions: Gynecologic cancer cell panel viability, ATPlite luminescence, 48 h; series mostly up to 57.5 µM; further: nearly all actives have a fitted effect of over 55% in size
Procedure, shortened: (§1)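 In this quantitative HTS, cell killing is estimated from loss of ATP-dependent luciferase light. Cells see five compound concentrations over a 48 h exposure.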
Potency means the concentration at half of the fitted maximal effect.

Row | Structure (SMILES) | Potency
1 | Cc1ccc(O)c2ncccc12 | inactive
2 | Cc1c(C)n(CCN(C)C)c2ccc(C(=O)OCCN(C)C)cc12 | inactive
3 | Oc1c(I)cc(Cl)c2cccnc12 | inactive
4 | CC1=C(C(=O)O)N2C(=O)[C@@H](NC(=O)[C@H](N)c3ccc(O)cc3)[C@H]2SC1 | inactive
5 | Nc1ccc(C(=O)Nc2ccccc2N)cc1 | inactive
6 | Cc1ccccc1C(=O)Nc1ccc(C(=O)N2CCCC(N(C)C)c3ccccc32)cc1 (configuration not stated) | inactive
7 | CN(C/C=C/c1ccccc1)Cc1cccc2ccccc12 | inactive
8 | C=C(CC)C(=O)c1ccc(OCC(=O)O)c(Cl)c1Cl | inactive
9 | O=C1OC(c2ccc(O)cc2)(c2ccc(O)cc2)c2ccccc21 | inactive
10 | NC(=NCCCCCCN=C(N)/N=C(\N)Nc1ccc(Cl)cc1)/N=C(\N)Nc1ccc(Cl)cc1 | inactive

test system: OV90; assay: as above; conditions: Gynecologic cancer cell panel viability, ATPlite luminescence, 48 h; series mostly up to 57.5 µM
Procedure, shortened: as §1

Row | Structure (SMILES) | Potency
11 | CCCCCCC[N+](CC)(CC)CCCCc1ccc(Cl)cc1 | 10 µM (active)
12 | COc1ccc(OC)c(C(O)CNC(=O)CN)c1 (configuration not stated) | inactive
13 | Cc1c(C(C)C)c(=O)n(-c2ccccc2)n1C | inactive
14 | N[C@H](Cc1c[nH]c2ccccc12)C(=O)O | inactive
15 | CN(C)C(=S)SC(=S)N(C)C | 7.94 µM (active)
16 | CCC(C(=O)OCCN(CC)CC)c1ccccc1 (configuration not stated) | inactive
17 | CCCN1CCCC[C@H]1C(=O)Nc1c(C)cccc1C | inactive
18 | COc1cc(-c2ccc(=O)[nH]n2)ccc1OC(F)F | inactive
19 | Oc1ccc(O)cc1 | inactive
20 | OC[C@H]1O[C@@H](n2cnc3c(=S)nc[nH]c32)[C@H](O)[C@@H]1O | 8.91 µM (active)
21 | CO/N=C1\CN(c2nc3c(cc2F)c(=O)c(C(=O)O)cn3C2CC2)CC1CN (configuration not stated) | inactive
22 | CCCSS/C(CCO)=C(\C)N(C=O)Cc1cnc(C)nc1N | inactive
23 | CCCCCCCCCCCCCCCC[N+](C)(C)CC | 22.4 µM (active)
24 | Cc1ccc(O)c2ncccc12 | inactive
25 | CC1=C(C(=O)O)N2C(=O)[C@@H](NC(=O)[C@H](N)c3ccc(O)cc3)[C@H]2SC1 | inactive
26 | Cc1ccccc1C(=O)Nc1ccc(C(=O)N2CCCC(N(C)C)c3ccccc32)cc1 (configuration not stated) | inactive
27 | CCCCC(CC)CN=C(N)NC(N)=NCCCCCCN=C(N)NC(N)=NCC(CC)CCCC (configuration not stated) | 20 µM (active)
28 | CN(C/C=C/c1ccccc1)Cc1cccc2ccccc12 | inactive
29 | C=C(CC)C(=O)c1ccc(OCC(=O)O)c(Cl)c1Cl | inactive
30 | O=C1OC(c2ccc(O)cc2)(c2ccc(O)cc2)c2ccccc21 | 28.2 µM (active)
31 | COc1cc(C=C2CCC/C(=C\c3ccc(O)c(OC)c3)C2=O)ccc1O | inactive
32 | COc1cccc2c1C(=O)c1c(O)c3c(c(O)c1C2=O)C[C@@](O)(C(C)=O)C[C@@H]3O[C@H]1C[C@H](N)[C@H](O)[C@H](C)O1 | 1.26 µM (active)
